Measurements from PubChem BioAssay AID504803 (The Scripps Research Institute Molecular Screening Center, 2011).
About 1,700 (0.5%) of roughly 340,000 compounds were called active. Rule as the data show it: active = inhibition above about 36%; inactive = the rest. The list comes from a sample in which actives are over-represented; it also holds similar structures and randomly drawn compounds.

target: Serine protease HTRA1 (Homo sapiens) (UniProt Q92743); test: inhibition of human HTRA1 peptidase – biochemical, fluorescence polarization, HTS, primary screen (AID 504803); conditions: recombinant HTRA1, FP-rhodamine activity-based probe, at 5.96 µM, stronger effect = higher value;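 also: 0% = enzyme with DMSO and 100% = wells lacking enzyme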
Sequence (Q92743 whole entry, looked up): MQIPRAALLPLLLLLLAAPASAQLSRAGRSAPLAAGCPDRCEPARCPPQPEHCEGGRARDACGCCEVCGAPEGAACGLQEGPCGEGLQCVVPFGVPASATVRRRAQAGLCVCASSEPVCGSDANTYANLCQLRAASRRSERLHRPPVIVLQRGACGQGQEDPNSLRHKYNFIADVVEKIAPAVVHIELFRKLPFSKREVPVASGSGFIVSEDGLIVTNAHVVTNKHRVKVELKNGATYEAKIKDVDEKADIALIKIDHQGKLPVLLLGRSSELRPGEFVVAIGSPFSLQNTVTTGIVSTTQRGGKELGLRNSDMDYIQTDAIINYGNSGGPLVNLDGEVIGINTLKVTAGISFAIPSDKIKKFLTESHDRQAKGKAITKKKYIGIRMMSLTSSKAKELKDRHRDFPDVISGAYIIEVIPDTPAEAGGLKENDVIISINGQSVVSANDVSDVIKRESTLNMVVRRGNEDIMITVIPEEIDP

inhibition, active:
CCN1CCN(C(c2cccnc2)c2cc(Cl)c3cccnc3c2O)CC1 (centres undefined) 42%
CC(=O)N1CCN(c2ccc(NCc3ccc(C(C)C)cc3)cc2)CC1 59.2%
Cc1cc(-c2csc(N)n2)c(C)n1Cc1ccccc1 37.6%
Cc1cc(/C=N/Nc2ccc([N+](=O)[O-])cn2)c(C)n1-c1cccc(C(=O)O)c1 40.5%
CCN(CC)c1ccc(/C=N/Nc2nc(C)cc(C)n2)c(O)c1 63.8%
COc1cccc2c1C(=O)c1c(O)c3c(c(O)c1C2=O)CC(O)(C(C)=NNC(=O)c1ccc(Cl)c(Cl)c1)CC3OC1CC(N)C(O)C(C)O1 (centres undefined) 70.5%
COc1cnc(-c2ccccn2)nc1Oc1ccc(C(C)(C)C)cc1 56.8%
CCc1ccc2c(c1)C1(NN=C(c3ccccc3)S1)C(=O)N2 (centres undefined) 60.5%
Cc1cccc(N2CCN(c3ccc(NC(=O)/C=C\C(=O)O)cc3)CC2)c1 52%
COc1ccc(OC)c(Nc2nc(-c3ccc(O)c(O)c3)cs2)c1 64.3%

inhibition, inactive:
Oc1ccc(C2Nc3cccc4cccc(c34)N2)cc1 22.9%
C[C@H]1CN([C@@H](C)CO)C(=O)CCCn2cc(nn2)CO[C@@H]1CN(C)C(=O)Nc1ccccc1 2.55%
O=C(NCc1ccccc1)C1CNCC(C(=O)NCc2ccccc2)C1 (centres undefined) 0.67%
Nc1cccc(OCCCCCOc2cccc(N)c2)c1 3.94%
O=C(C1CCCO1)N1CCN(C(=O)C23CC4CC(CC(C4)C2)C3)CC1 (centres undefined) 9.09%
O=C(O)c1ccc(N/N=C/c2cn(-c3ccccc3)nc2-c2cccs2)cc1 -11.3%
NS(=O)(=O)c1ccc(CNC(=O)c2cc(S(=O)(=O)N3CCOCC3)ccc2N2CCCC2)cc1 0.13%
COc1ccc2nc(-c3ccccn3)ccc2c1 4.04%
C[C@@H]1CN([C@@H](C)CO)C(=O)c2cc(Br)cnc2O[C@@H]1CN(C)C(=O)C1CCCCC1 2.18%
CCOC(=O)C1=C(O)/C(=C/c2cc(C)n(-c3ccccc3)c2C)N=C1C 20.9%
NC(=O)CSC1=Nc2ccccc2C2=NC(CCC(=O)NCc3ccc(F)cc3)C(=O)N12 (centres undefined) 1.09%
CC1CCCC(C)N1C(=O)COC(=O)c1ccccc1C(=O)c1ccccc1 (centres undefined) 0.04%
O=C(NCc1nnnn1-c1ccc(Cl)cc1)c1ccc([N+](=O)[O-])o1 2.97%
COc1cccc2c(O)cc(=O)n(C)c12 -0.49%
COc1ccc(Br)cc1/C=N/Nc1ccc(S(=O)(=O)Nc2ccccc2C(=O)O)cc1[N+](=O)[O-] -2.73%
CCC(Oc1ccccc1)C(=O)OCC(=O)Nc1c(C)nn(-c2ccccc2)c1C (centres undefined) -6.47%
Cc1c(CCC(=O)O)c(=O)oc2c(C)c(OCc3ccccc3Cl)ccc12 -1.83%
O=C(OCc1ccccc1)N1CCC2CC1c1cc(N3CCN(S(=O)(=O)c4cc(Cl)cc(Cl)c4)CC3)ccc12 (centres undefined) -4.06%
C[C@@H]1CCCCO[C@H](CN(C)Cc2ccccc2)[C@@H](C)CN([C@H](C)CO)C(=O)c2cc(NS(=O)(=O)c3ccc(Cl)cc3)ccc2O1 -17.9%
O=C(Nc1cc(S(=O)(=O)N2CCOCC2)ccc1Cl)c1cc(=O)c2ccccc2o1 -4.07%
CC(C)CNC(=O)C(=O)Nc1ccc(N(C)C)cc1 7.37%
CCOC(=O)C[C@H]1c2ccc(C(F)(F)F)cc2S(=O)(=O)N1c1ccccc1 -13.4%
CC1(c2cccc(N)c2)OCCO1 4.7%
O=C(Cc1ccc(Cl)cc1)NC(=S)Nc1ccccc1O -31.1%
CCOc1ccc(CCN2C(=O)c3cccnc3C2=O)cc1OCC -1.21%
CC(C)CC1C(=O)N(Cc2cn(CC3CCCCC3)nn2)CCS(=O)(=O)N1Cc1ccc(-c2ccc(Cl)cc2)cc1 (centres undefined) -45.3%
CCCCN1C[C@H](c2ccc(Br)cc2)[C@@H](CC(=O)Nc2ccc(Br)cc2)C1=O -22.8%
Nc1ccc(C(=O)Nc2ccccc2N)cc1 6.6%
CC1=C(C(=O)N2CCOCC2)CC(CC(=O)NCc2ccco2)C(=O)N1Cc1ccc(F)cc1 (centres undefined) 4.18%
COc1ccc(-c2ccc3[nH]c4c(c3c2)CCN2C[C@H]3[C@H](C)ON(C)[C@H]3C[C@@H]42)cc1 6.55%
CCOc1ccc(CCNC(=O)COC(=O)c2ccc(C)c(S(=O)(=O)N3CCOCC3)c2)cc1OCC -2.04%
COc1ccc2oc(=N)c(C(=O)Nc3ccc(Br)cc3)cc2c1 -1.93%
COCCNC(=O)/C(C#N)=C/c1cccc(OCc2ccccc2)c1 -21.2%
O=C(OCc1cn([C@H]2C[C@H](c3ccccc3)N(C(=O)c3cccs3)C[C@@H]2O)nn1)c1ccccc1 -11.7%
C[n+]1ccc(/C=C/c2c[nH]c3ccccc23)cc1 2.74%
C[C@H]1Cn2cnc(C(=O)N[C@H](C)c3ccccc3)c2C(=O)N1 6.34%
COc1ccc(Nc2ccc3ccccc3c2)cc1 24.9%
CCN(CC)S(=O)(=O)c1ccc(N2CCOCC2)c(NC(=O)C2COc3ccccc3O2)c1 (centres undefined) -9.82%
Cc1cc(Nc2ccccc2)n(C(=O)c2ccc(N)cc2)n1 -10.8%
COc1ccc(-c2cnc3c(c2)C(=O)N([C@H](C)CO)C[C@@H](C)[C@H](CN(C)Cc2ccccc2)O3)cc1 -5.18%
Nc1ccccc1-c1nc2ccncc2[nH]1 -6.2%
COc1cc(C)c(CN2CCN(C(=O)CCC(=O)c3ccc(C)s3)CC2)cc1OC 6.95%
COc1ccccc1-c1n[nH]nc1C1=CC(=O)CC(C)(C)C1 3.87%
O=C(NN=Cc1ccc2c(c1)CCC2)c1ccccc1O -0.46%
